Test results reported in PubChem BioAssay.
Entries with a potency or affinity are not part of this list. Inconclusive results are not listed. Activity calls are given as the source filed them. Unless noted, the rule behind the calls is not given here.

Experiments:
[1] = HepG2 cell cytotoxicity, dose response, cytotoxicity control, cherry-picks, set 2 (AID 687002;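 active = a dose-response fit showing signal loss, with half-maximal concentration no higher than twice the top tested dose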)
[2] = HeLa cell cytotoxicity, dose response, cytotoxicity control, ATP luminescence, cherry-pick samples (AID 687004;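 active = a fitted half-maximal concentration no higher than twice the top valid tested dose, with signal falling as cells die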;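 note: 0% = neutral control median and -100% = staurosporine 10 µM control median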)
[3] = inhibitors of PAX8-driven TPO luciferase reporter, dose response, RMG-I cells, cherry-pick (AID 687027;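 active = every replicate test run called active, with the signal dropping as expected and potency within twice the top valid dose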)
[4] = cytotoxicity in PAX8-dependent RMG-1 cells, dose response, cell-based, cherry-pick (AID 687029;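 active = signal drop whose fitted half-maximal concentration is at most twice the top valid dose, in every test run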;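 note: cells exposed to compound for 96 hours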)
[5] = cytotoxicity in IOSE-T80 ovarian epithelial cells, dose response, selectivity assay for PAX8 inhibitor project, cell-based, cherry-pick (AID 687032;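 active = fitted half-maximal concentration for viability loss no higher than twice the top valid dose, in every repeat run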;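 note: cells exposed to compound for 96 h before reading; 0% = neutral control wells and -100% = 2 µM mitoxantrone kill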)
[6] = inhibitors of CMV-promoter luciferase reporter, dose response, counter-screen for Pax8 inhibitor project, cell-based, HEK293, luminescence, dry powder (AID 743020;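 active = signal-lowering compounds whose fitted half-maximal concentration is at or below twice the top tested dose in every run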;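 note: HEK293 cells stably expressing the CMV luciferase reporter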)
[7] = non-specific cell cytotoxicity, dose response, cytotoxicity control for PAX8 inhibitor project, plate reader, dry powder samples (AID 743021)
[8] = IGROV1 ovarian cancer cell cytotoxicity, dose response, PAX8 inhibitor project, plate reader, dry powder samples (AID 743043);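 note: more negative means fewer viable cells or more cytotoxicity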
[9] = NIH:OVCAR-3 ovarian cancer cell cytotoxicity, dose response, PAX8 inhibitor project, plate reader, dry powder samples (AID 743044); details: max activity: at 35 µM, active compounds read low unless noted
[10] = IOSE-T80 ovarian epithelial cell cytotoxicity, dose response, cytotoxicity control for PAX8 inhibitor project, plate reader, dry powder samples (AID 743045);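 note: 0% = neutral control median and -100% = positive control median; more negative values mean more cell killing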
[11] = cytotoxicity in OVCAR8 ovarian cancer cells, dose response, PAX8 project, cell-based, plate reader, dry powder samples (AID 743197)
[12] = A2780 ovarian cancer cell cytotoxicity, dose response, cytotoxicity control, plate reader, dry powder samples (AID 743046);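 note: 0% = neutral control wells and -100% = cytotoxic reference compound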

C[C@H](CO)N1C[C@H](C)[C@@H](CN(C)S(=O)(=O)c2cn(C)cn2)Oc2c(NC(=O)Nc3ccccc3)cccc2C1=O
inactive: outcome [1] | outcome [2]

CCCCNC(=S)N/N=C/c1ccc(C#N)cc1
inactive: outcome [1] | outcome [2]

N/C(=N\OS(=O)(=O)c1cccc([N+](=O)[O-])c1)c1ccncc1
inactive: outcome [3] | outcome [4] | outcome [5] | outcome [6] | outcome [7]

O=C(O)CCCNC(=O)C(c1ccccc1)c1ccccc1
inactive: outcome [3] | outcome [4] | outcome [5] | outcome [6] | outcome [7]

COC(=O)CN1C(=S)N(C)C(=O)C1CC(=O)Nc1ccccc1 (stereo not given)
inactive: outcome [3] | outcome [4] | outcome [5] | outcome [6] | outcome [7]

COC(=O)C1=C(C)N(CC(C)C)C(=S)NC1c1ccc(Cl)cc1 (stereo not given)
inactive: outcome [1] | outcome [2]

COC(=O)C1=C(C)N(Cc2ccc(F)cc2)C(=S)NC1c1cccc(F)c1 (stereo not given)
inactive: outcome [1] | outcome [2]

O=[N+]([O-])c1cccnc1S(=O)(=O)c1ccccc1
inactive: activity change, negative = inhibition [3] -21.1% [at 8 µM]

Cc1ccc(NC(=S)N(CCCN2CCOCC2)Cc2ccccn2)cc1
inactive: outcome [3] | outcome [4] | outcome [5] | outcome [6]

COc1ccc(CN2C(=O)C(CC(=O)NCCCCc3ccccc3)CC(C(=O)N3CCOCC3)=C2C)cc1 (stereo not given)
inactive: outcome [3] | outcome [4] | outcome [5] | outcome [6] | outcome [7]

C[C@@H]1CN([C@H](C)CO)C(=O)Cc2cc(NC(=O)NC3CCCCC3)ccc2O[C@@H]1CN(C)Cc1ccccc1
inactive: outcome [1] | outcome [2]

COc1ccc(C2Nc3ccccc3C(=O)N2c2ccc(F)cc2)cc1CSc1ccccn1 (stereo not given)
inactive: outcome [3] | outcome [4]

O=C(c1cccs1)N1C[C@H](O)[C@@H](n2cc(C3CC3)nn2)C[C@@H]1c1ccccc1
inactive: outcome [3] | outcome [4] | outcome [5] | outcome [6] | outcome [7]

Cn1c(SCC(=O)c2ccccc2)nnc1-c1ccccn1
inactive: outcome [3]

O=C(CSc1ncccc1-c1nc2ccccc2[nH]1)N1CCc2ccccc21
inactive: outcome [3]

COc1cc(OC)c(N(C)C(=O)c2cn(C)c(=O)c3cc(OC)c(OC)cc23)cc1Cl
inactive: outcome [1] | outcome [2]

Cc1ccccc1Cn1cnc2ccccc2c1=O
inactive: outcome [3] | outcome [4] | outcome [5] | outcome [6] | outcome [7]

CN(CC(=O)Nc1cccc(F)c1)C(=O)CCCc1cccs1
inactive: outcome [3] | outcome [4] | outcome [5] | outcome [6] | outcome [7]

COc1cc2c(C(=O)N(C)c3cc(Cl)ccc3OC)cn(C)c(=O)c2cc1OC
inactive: outcome [1] | outcome [2]

COc1cccc(C(=O)NC(=S)Nc2ccccc2N2CCOCC2)c1
inactive: outcome [1] | outcome [2]

O=C(c1ccc2c(c1)OCO2)N1CCN(c2ccc(C(F)(F)F)cn2)CC1
inactive: outcome [3] | outcome [4] | outcome [5] | outcome [6] | outcome [7]

COC(=O)C1=C(C)N(CC(C)C)C(=S)NC1c1ccc(F)cc1 (stereo not given)
inactive: outcome [1] | outcome [2]

COC(=O)C1=C(C)N(Cc2ccc(F)cc2)C(=S)NC1c1cccc(Br)c1 (stereo not given)
inactive: outcome [1] | outcome [2]

CC1CCCC(NC(=O)COC(=O)c2ccccc2Sc2ccccc2C#N)C1C (stereo not given)
inactive: outcome [3] | outcome [4] | outcome [5] | outcome [6] | outcome [7]

O=C(NC1CCCCC1)C(c1ccc(F)cc1)N(Cc1ccco1)C(=O)CN1C(=O)c2ccccc2S1(=O)=O (stereo not given)
inactive: outcome [3] | outcome [4] | outcome [5] | outcome [6] | outcome [7]

O=C(CCCC(=O)OCC(Cl)=C(Cl)Cl)Nc1ccc(F)cc1
inactive: outcome [3] | outcome [4] | outcome [5] | outcome [6] | outcome [7]

COC(=O)C1=C(C)N(CC(C)C)C(=S)NC1c1cccc(F)c1 (stereo not given)
inactive: outcome [1] | outcome [2]

CCCCCCCCC(=O)NCCOc1ccccc1
inactive: outcome [3] | outcome [4] | outcome [5] | outcome [6] | outcome [7]

Cc1ccc(NC(=O)C2CC(=O)N/C(=N/N=C/c3ccco3)S2)cc1C (stereo not given)
inactive: outcome [3] | outcome [4] | outcome [5] | outcome [6] | outcome [7]

CCN1C(=S)N[C@@H](c2ccccc2)C(C(=O)OC)=C1C
inactive: outcome [1] | outcome [2]

COCCNC(=O)C/C(C)=N/NC(=O)C(=O)NC1CCCCC1
inactive: outcome [3] | outcome [4] | outcome [5] | outcome [6] | outcome [7]

CCOc1ccc2ccccc2c1/C=N\NC(=O)OC
inactive: outcome [3] | outcome [4]

Cn1cc(/C=C(\C(=O)O)C(C(=O)O)=C2CCCCC2)c2ccccc21
inactive: outcome [3] | outcome [4] | outcome [5] | outcome [6] | outcome [7]

Cc1cc(C)c(NC(=O)C2CCCN2C(=O)NC2CCCCC2)c(C)c1 (stereo not given)
inactive: outcome [1] | outcome [2]

COC(=O)C1=C(C)N(Cc2ccc(Cl)cc2)C(=S)NC1c1cccc(F)c1 (stereo not given)
inactive: outcome [1] | outcome [2]

CO[C@@H]1CN(C)C(=O)c2ccc(NC(C)=O)cc2OC[C@@H](C)N(C(=O)Cc2cccnc2)C[C@H]1C
inactive: outcome [1] | outcome [2]

CCCCNC(=O)/C(=C/c1ccccc1)NC(C)=O
inactive: outcome [3] | outcome [4] | outcome [5] | outcome [6] | outcome [7]

Cc1csc(NC(=O)C(C)Oc2ccc(Br)cc2)n1 (stereo not given)
inactive: outcome [3] | outcome [4] | outcome [5] | outcome [6] | outcome [7]

C[C@@H]1CCCCO[C@@H](CN(C)CC2CCCCC2)[C@H](C)CN([C@H](C)CO)C(=O)c2cc(NC(=O)Nc3ccccc3)ccc2O1
inactive: outcome [3] | outcome [4] | outcome [5] | outcome [6] | outcome [7] | outcome [8] | max activity [9] -37.2% [at 4.2 µM, active compounds read low] | outcome [10] | outcome [11]

CN1[C@@H]2Cn3c(ccc(-c4ccccc4)c3=O)[C@H]1[C@@H](C(=O)NC1CCCCC1)[C@@H]2CO
inactive: outcome [3] | outcome [4] | outcome [5] | outcome [6] | outcome [7] | outcome [8] | max activity [9] -24.4% | outcome [10] | outcome [12] | outcome [11]

Cc1ccc(-c2ccc([C@@H]3[C@@H]4CN(Cc5ccccc5F)C[C@H]3N4)cc2)cc1
inactive: outcome [3] | outcome [4] | outcome [5] | outcome [6] | max activity [9] -28% | outcome [10] | outcome [11]

O=C(Cc1ccccn1)NCC[C@@H]1CC[C@H](NC(=O)Nc2ccc(C(F)(F)F)cc2)[C@@H](CO)O1
inactive: outcome [3] | outcome [4] | outcome [5] | outcome [6] | outcome [7] | outcome [8] | max activity [9] -10.6% [at 16 µM, active compounds read low] | outcome [10] | outcome [12] | outcome [11]

COc1ccc(-c2cn(CC[C@@H]3CC[C@H](NC(=O)Cc4ccccn4)[C@H](CO)O3)nn2)cc1
inactive: outcome [3] | outcome [4] | outcome [5] | outcome [6] | outcome [7] | outcome [8] | max activity [9] 27.6% [at 1 µM, active compounds read low] | outcome [10] | outcome [11]

COc1ccc(-c2cn(CC[C@H]3CC[C@@H](NC(=O)Cc4ccccn4)[C@H](CO)O3)nn2)cc1
inactive: outcome [3] | outcome [4] | outcome [5] | outcome [6] | outcome [7] | outcome [8] | max activity [9] 35.1% [at 2.1 µM, active compounds read low] | outcome [10] | outcome [11]
